About 7,900 targets were measured; listed, in parts, are those with a hit and a random draw of the rest. About 0.6% of all pairs of compound and target were hits. Unmarked numbers belong to inactive results.

From the supplement of paper PMC10849652 come the findings set out here.

UniProt Q86UU1, sequence (Q86UU1 whole entry, looked up): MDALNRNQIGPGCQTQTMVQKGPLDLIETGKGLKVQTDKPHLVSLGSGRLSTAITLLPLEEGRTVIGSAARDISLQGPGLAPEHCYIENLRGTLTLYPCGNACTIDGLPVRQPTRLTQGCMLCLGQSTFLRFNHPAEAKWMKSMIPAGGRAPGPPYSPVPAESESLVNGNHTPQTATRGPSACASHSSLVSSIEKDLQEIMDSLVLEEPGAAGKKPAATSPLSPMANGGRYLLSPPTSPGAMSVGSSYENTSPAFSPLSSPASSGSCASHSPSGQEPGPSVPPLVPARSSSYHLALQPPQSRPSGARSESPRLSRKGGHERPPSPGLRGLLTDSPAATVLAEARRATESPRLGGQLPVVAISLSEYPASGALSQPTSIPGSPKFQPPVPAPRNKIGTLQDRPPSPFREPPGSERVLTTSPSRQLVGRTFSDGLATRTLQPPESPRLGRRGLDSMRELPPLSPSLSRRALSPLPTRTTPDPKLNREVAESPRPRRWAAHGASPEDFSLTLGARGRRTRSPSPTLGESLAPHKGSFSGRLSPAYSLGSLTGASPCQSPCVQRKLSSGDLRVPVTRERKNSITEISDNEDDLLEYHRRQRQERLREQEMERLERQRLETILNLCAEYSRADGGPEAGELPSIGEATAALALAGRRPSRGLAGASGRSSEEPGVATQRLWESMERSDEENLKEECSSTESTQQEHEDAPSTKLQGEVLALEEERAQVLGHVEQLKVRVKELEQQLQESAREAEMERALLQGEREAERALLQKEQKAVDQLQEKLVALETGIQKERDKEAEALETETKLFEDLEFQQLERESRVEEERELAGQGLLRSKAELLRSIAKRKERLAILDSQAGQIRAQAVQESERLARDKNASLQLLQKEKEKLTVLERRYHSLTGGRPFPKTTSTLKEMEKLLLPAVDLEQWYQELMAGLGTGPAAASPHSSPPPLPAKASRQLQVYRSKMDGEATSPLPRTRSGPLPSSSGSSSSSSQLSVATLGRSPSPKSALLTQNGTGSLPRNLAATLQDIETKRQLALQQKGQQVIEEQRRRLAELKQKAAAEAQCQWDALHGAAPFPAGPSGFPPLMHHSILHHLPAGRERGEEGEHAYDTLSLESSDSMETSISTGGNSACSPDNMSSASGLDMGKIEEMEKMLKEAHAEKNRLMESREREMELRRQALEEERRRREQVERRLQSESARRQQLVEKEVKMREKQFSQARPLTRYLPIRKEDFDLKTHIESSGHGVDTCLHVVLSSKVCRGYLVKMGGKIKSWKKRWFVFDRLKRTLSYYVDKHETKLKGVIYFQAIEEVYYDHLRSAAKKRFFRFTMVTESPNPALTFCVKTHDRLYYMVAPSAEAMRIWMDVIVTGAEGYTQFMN
UniProt P14618, sequence (P14618 whole entry, looked up): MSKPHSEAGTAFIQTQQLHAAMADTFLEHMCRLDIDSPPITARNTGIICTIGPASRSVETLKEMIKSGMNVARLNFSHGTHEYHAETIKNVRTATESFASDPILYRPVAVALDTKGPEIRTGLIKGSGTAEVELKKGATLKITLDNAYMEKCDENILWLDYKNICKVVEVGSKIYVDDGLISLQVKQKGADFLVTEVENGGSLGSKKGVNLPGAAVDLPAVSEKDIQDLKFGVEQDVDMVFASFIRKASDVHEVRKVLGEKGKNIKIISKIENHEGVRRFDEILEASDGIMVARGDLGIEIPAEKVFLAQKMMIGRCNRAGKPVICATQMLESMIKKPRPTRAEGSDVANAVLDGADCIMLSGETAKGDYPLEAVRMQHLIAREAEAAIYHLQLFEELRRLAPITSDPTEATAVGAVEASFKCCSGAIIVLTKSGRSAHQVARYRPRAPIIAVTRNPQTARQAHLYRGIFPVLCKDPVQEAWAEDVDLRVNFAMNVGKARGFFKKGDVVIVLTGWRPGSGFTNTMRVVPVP
UniProt Q8NDX5, sequence (Q8NDX5 whole entry, looked up): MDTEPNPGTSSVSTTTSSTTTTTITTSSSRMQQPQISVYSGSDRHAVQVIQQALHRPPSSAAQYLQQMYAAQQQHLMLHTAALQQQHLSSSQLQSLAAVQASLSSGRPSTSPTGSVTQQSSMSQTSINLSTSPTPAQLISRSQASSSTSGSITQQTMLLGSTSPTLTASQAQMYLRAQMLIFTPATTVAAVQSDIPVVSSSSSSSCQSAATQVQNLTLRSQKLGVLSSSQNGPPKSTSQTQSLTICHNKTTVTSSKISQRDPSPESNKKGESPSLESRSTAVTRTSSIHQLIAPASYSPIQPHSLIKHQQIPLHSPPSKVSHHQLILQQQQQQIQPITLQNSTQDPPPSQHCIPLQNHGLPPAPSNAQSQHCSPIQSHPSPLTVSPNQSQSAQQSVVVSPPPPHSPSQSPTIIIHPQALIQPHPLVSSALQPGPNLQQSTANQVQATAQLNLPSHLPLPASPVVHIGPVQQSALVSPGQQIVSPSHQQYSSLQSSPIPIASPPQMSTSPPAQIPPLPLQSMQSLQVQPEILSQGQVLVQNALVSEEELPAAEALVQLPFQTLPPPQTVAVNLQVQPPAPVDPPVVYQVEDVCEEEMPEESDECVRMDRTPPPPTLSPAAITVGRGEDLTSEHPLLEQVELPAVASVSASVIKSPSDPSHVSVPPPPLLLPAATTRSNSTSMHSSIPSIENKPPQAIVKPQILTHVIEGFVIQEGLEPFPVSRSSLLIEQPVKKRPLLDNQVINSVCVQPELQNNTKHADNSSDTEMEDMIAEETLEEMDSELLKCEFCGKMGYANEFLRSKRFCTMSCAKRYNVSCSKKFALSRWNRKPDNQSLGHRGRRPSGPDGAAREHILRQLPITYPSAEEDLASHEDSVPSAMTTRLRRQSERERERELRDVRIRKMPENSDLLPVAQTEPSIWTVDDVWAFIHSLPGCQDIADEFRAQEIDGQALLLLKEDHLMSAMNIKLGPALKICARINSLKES
UniProt Q15126, sequence (Q15126 whole entry, looked up): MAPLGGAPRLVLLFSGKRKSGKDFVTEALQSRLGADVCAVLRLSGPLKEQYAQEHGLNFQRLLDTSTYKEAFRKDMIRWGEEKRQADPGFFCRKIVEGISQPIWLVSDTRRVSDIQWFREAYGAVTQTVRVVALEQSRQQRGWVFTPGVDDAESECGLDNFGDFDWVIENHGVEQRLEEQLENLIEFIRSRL
UniProt Q15173, sequence (Q15173 whole entry, looked up): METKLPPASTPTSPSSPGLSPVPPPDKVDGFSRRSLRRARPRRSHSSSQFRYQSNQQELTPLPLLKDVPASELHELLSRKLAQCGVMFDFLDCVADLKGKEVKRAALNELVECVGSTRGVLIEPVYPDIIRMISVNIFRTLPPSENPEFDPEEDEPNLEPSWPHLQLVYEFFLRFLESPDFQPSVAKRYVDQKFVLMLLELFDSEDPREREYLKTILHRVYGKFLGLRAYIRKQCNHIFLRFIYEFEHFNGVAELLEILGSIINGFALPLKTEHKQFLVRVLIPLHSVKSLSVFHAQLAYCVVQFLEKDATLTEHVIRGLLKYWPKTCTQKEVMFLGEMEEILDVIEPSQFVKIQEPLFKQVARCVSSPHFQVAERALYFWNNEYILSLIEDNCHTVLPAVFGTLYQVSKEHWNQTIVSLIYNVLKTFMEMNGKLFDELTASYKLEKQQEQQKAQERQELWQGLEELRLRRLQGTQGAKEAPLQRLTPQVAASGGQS
UniProt Q9BZL4, sequence (Q9BZL4 whole entry, looked up): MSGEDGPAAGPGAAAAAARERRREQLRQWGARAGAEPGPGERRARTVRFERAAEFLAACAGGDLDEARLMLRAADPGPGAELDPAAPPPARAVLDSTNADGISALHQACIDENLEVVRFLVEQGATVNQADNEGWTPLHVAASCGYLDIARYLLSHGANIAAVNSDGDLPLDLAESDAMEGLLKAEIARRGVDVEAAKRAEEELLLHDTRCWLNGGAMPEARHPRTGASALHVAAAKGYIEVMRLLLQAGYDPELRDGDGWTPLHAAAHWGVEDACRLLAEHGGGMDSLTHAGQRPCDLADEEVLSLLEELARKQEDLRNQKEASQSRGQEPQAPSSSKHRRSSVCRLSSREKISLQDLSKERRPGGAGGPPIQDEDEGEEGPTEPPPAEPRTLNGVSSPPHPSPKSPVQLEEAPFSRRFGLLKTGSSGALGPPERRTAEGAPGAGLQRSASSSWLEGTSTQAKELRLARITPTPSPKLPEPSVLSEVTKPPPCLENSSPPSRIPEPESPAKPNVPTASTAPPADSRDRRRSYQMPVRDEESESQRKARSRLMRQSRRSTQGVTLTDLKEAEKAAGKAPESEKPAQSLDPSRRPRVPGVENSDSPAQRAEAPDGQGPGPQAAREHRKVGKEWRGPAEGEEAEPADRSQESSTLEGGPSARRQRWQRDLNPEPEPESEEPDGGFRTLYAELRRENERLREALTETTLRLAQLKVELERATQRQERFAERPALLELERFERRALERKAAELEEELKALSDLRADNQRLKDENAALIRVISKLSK
UniProt Q14442, sequence (Q14442 whole entry, looked up): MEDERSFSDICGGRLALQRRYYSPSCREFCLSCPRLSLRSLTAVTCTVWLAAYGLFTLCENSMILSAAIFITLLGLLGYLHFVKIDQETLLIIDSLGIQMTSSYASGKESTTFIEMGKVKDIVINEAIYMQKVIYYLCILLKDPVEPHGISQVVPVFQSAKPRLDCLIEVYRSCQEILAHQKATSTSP
UniProt P60484, sequence (P60484 whole entry, looked up): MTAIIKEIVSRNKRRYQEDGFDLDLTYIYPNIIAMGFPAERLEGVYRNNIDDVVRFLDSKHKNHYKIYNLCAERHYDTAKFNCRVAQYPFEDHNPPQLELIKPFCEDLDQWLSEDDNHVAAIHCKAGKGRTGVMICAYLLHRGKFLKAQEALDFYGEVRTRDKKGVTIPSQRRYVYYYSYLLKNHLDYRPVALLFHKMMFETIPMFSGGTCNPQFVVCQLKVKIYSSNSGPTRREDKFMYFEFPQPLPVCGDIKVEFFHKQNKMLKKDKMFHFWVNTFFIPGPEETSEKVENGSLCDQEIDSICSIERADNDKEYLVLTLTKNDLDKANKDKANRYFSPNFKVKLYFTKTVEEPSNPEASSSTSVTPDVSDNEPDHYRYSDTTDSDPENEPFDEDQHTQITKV

Compound in the first assay: COc1cccc2cc(-c3nc([C@H]4CC[C@H](C(=O)O)CC4)n4ncnc(N)c34)[nH]c12
As to the kind of experiment: log2 fold change, soluble protein after heating vs DMSO (PISA); higher = thermal stabilisation; K562 cells, 10 uM, 30 min; active = over 0.2 and 3.5 SD of the protein, either way, in both replicates (recomputed). In short, it runs like this:
(§1)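 K562 cells at 2×10^6 cells/mL were treated for 30 min with 10 μM compound, and aliquots were heated for 3 min over 48°C-58°C before pooling. Extraction used PBS with 0.5% NP-40 at 4°C, and soluble protein was the supernatant after 21,000xg for 90 min, measured by TMTpro 16plex LC-MS/MS with channel sums equalised. Thermal stability values, relative to control samples and from duplicates, are log2 fold changes.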
As for PMVK (UniProt Q15126), the log2 fold change is -0.144.

On to PSMC3 (UniProt E9PLG2), for which the log2 fold change is 0.079.

PPP1R12C (UniProt Q9BZL4): the log2 fold change is -0.009.

As to PCBP2 (UniProt F8VZX2), the log2 fold change is -0.018.

For PHLDB1 isoform 2 (UniProt Q86UU1), the log2 fold change was -0.032.

PKM isoform 2 (UniProt P14618): the log2 fold change is 0.059.

Regarding PIGH (UniProt Q14442), the log2 fold change was 0.038.

Turning to PPP2R5C isoform 2 (UniProt Q13362), the log2 fold change was -0.009.

On to PPP2R5B (UniProt Q15173), for which the log2 fold change is -0.058.

As to PTPA (UniProt A6PVN8), the log2 fold change is 0.297.

Consider PHRF1 (UniProt Q9P1Y6), for which the log2 fold change is -0.121.

PRKX (UniProt P51817): the log2 fold change was 0.098.

On to PSD3 (UniProt Q9NYI0), for which the log2 fold change is 0.069.

In the case of PIAS4 (UniProt Q8N2W9), the log2 fold change is -0.167.

On to PCNX1 (UniProt Q96RV3), for which the log2 fold change was 0.035.

For the target PCF11 (UniProt O94913), the log2 fold change was 0.106.

On to PMS2CL (UniProt Q68D20), for which the log2 fold change is -0.099.

As for POLR2E (UniProt P19388), the log2 fold change is 0.029.

On to PIM1 isoform 2 (UniProt P11309), for which the log2 fold change was -0.327.

PUF60 isoform 2 (UniProt Q9UHX1): the log2 fold change was 0.027.

Regarding PHC3 isoform 7 (UniProt Q8NDX5), the log2 fold change is 0.203.

Compound in another assay: CS(=O)(=O)CCNCc1ccc(-c2ccc3ncnc(Nc4ccc(OCc5cccc(F)c5)c(Cl)c4)c3c2)o1 [lapatinib]
The assay is described as above. In short, it runs like this: as §1
Take PSMC1 (UniProt G3V4X1): the log2 fold change was -0.105.

With PPP1R12C (UniProt Q9BZL4), the log2 fold change was 0.084.

Turning to PDE4A (UniProt P27815), the log2 fold change was -0.016.

For the target PSMA3 (UniProt H0YJ03), the log2 fold change was 0.021.

On to PRR14L (UniProt Q5THK1), for which the log2 fold change is 0.1.

For the target PHLDB1 isoform 2 (UniProt Q86UU1), the log2 fold change was -0.039.

Consider PKM isoform 2 (UniProt P14618), for which the log2 fold change was -0.115.

As for PIGH (UniProt Q14442), the log2 fold change is -0.009.

Turning to POLB (UniProt P06746), the log2 fold change is -0.006.

Turning to PPP2R5B (UniProt Q15173), the log2 fold change is 0.051.

In the case of PTPA (UniProt A6PVN8), the log2 fold change is 0.043.

In the case of PHRF1 (UniProt Q9P1Y6), the log2 fold change is 0.194.

As to PSD3 (UniProt Q9NYI0), the log2 fold change was -0.07.

PIAS4 (UniProt Q8N2W9): the log2 fold change was -0.017.

Regarding PCNX1 (UniProt Q96RV3), the log2 fold change is -0.475.

PCF11 (UniProt O94913): the log2 fold change was 0.012.

As for POLR2E (UniProt P19388), the log2 fold change is -0.013.

Turning to PSMA3 (UniProt G3V4X5), the log2 fold change was -0.18.

Consider PUF60 isoform 2 (UniProt Q9UHX1), for which the log2 fold change is 0.407.

Take PTEN isoform 2 (UniProt P60484): the log2 fold change was 0.094.

As for PHC3 isoform 7 (UniProt Q8NDX5), the log2 fold change was 0.05.

Compound in another assay: CS(=O)(=O)N1CCN(Cc2cc3nc(-c4cccc5[nH]ncc45)nc(N4CCOCC4)c3s2)CC1 [pictilisib]
The assay is described as above. The procedure, abridged:
as §1
As for PMVK (UniProt Q15126), the log2 fold change is 0.073.

Take PSMC1 (UniProt G3V4X1): the log2 fold change is -0.071.

Consider PPP1R12C (UniProt Q9BZL4), for which the log2 fold change is -0.228.

For the target PRR14L (UniProt Q5THK1), the log2 fold change is 0.103.

With PUM1 (UniProt Q14671), the log2 fold change is 0.032.

In the case of PRKD2 (UniProt M0R346), the log2 fold change was 0.06.

Regarding PHLDB1 isoform 2 (UniProt Q86UU1), the log2 fold change was -0.498 (active).

Take PKM isoform 2 (UniProt P14618): the log2 fold change was 0.109.

Turning to PIGH (UniProt Q14442), the log2 fold change is 0.04.

Take POLB (UniProt P06746): the log2 fold change is -0.022.

Take PPP2R5B (UniProt Q15173): the log2 fold change was 0.01.

In the case of PTPA (UniProt A6PVN8), the log2 fold change is 0.035.

For PIAS4 (UniProt Q8N2W9), the log2 fold change is -0.257.

Take PCF11 (UniProt O94913): the log2 fold change is 0.027.

As for POLR2E (UniProt P19388), the log2 fold change was 0.063.

In the case of PIM1 isoform 2 (UniProt P11309), the log2 fold change is -0.126.

Regarding PTEN isoform 2 (UniProt P60484), the log2 fold change was -0.028.

Compound in a further assay: CS(=O)(=O)c1ccc(-c2cnc(N)c(C(=O)Nc3ccccc3)n2)cc1
Described as above. In short, it runs like this:
as §1
Turning to PMVK (UniProt Q15126), the log2 fold change was 0.088.

As for PSMC3 (UniProt E9PLG2), the log2 fold change was 0.206.

As to PPP1R12C (UniProt Q9BZL4), the log2 fold change was -0.016.

For PRKD2 (UniProt M0R346), the log2 fold change was -0.025.

With PKM isoform 2 (UniProt P14618), the log2 fold change is -0.053.

As to POLB (UniProt P06746), the log2 fold change was -0.078.

Take PEX5 isoform 4 (UniProt P50542): the log2 fold change is -0.091.

With PTPA (UniProt A6PVN8), the log2 fold change was -0.116.

Consider PHC3 isoform 7 (UniProt Q8NDX5), for which the log2 fold change was -0.068.
